Results as given in PubChem BioAssay (Tox21).
Inconclusive results are not listed. Active and inactive are the calls of the source. Calls follow the shape of the dose curve; as a rule, active = well fitted cell-killing curve with a large enough effect in the repeat runs; inconclusive = weak or mixed curves, or effect the other way; inactive = no such curve, though single readings can be large or run the other way.

Experiment: qHTS assay to identify small molecule antagonists of the retinoid-related orphan receptor gamma (ROR-gamma) signaling pathway - cell viability counter screen (AID 1159520); also: nearly all actives have a fitted effect of over 50% in size
Conditions: Tet-on RORgamma CHO cells viability, ATP luminescence, 16 h; series mostly up to 92.4 µM; activity, negative = cytotoxicity: at the top concentration
Text: U.S. Tox21 Program National Center for Advancing Translational Sciences [NCATS] NIH Chemical Genomics Center [NCGC] U.S. Environmental Protection Agency [EPA] National Institutes of Environmental Health Sciences [NIEHS] National Toxicology Program [NTP] U.S. Food and Drug Administration [FDA] Tox21 Assay Overview: Nuclear steroid hormone receptors are involved in many biological processes including inflammatory responses, cell proliferation, and apoptosis. Environmental factors or compounds disrupting these nuclear receptor pathways and gene expression may promote susceptibility to immunotoxicants and autoimmune diseases. One important group of these expression factors are the retinoid-related orphan receptors. To assess compounds that may interfere with the retinoid-related orphan receptor gamma (ROR-gamma) transcription factor, a cell-based luciferase assay was used. The CHO cell-based assay utilizes a TET-inducible ROR expression factor and ROR response element-LUC reporter gene. Reporter gene activity was induced using Doxycycline Hyclate and measured after 16 hr incubation. Tet-on ROR gamma CHO cells were used to screen against the Tox21 10K compound library for cytotoxicity by measuring the viability of the cells based on the quantitation of the ATP.
Tox21 Assay Protocol Summary: Tet-on ROR gamma CHO cells were dispensed at 1,000 cells in 4 uL of culture medium per well into white wall/solid bottom 1536-well plates using a Multidrop Combi (Thermo Scientific, Waltham, MA) dispenser. Following incubation at 37 C and 5% CO2 for 4 hr, 23 nL of compounds dissolved in DMSO, positive controls or DMSO only were transferred by a Pintool station (Kalypsys, San Diego, CA) and after 2 hr incubation at 37 C, one ul of 1 uM (final concentration) of Doxycycline Hyclate was added to all the wells by using a Flying Reagent Dispenser (FRD) (Aurora Discovery, San Diego, CA). After 16 hr incubation at 37 C and 5% CO2, 5 uL of CellTiter-Glo reagent (Promega Corporation, Madison, WI) was added to each assay plate using FRD. After 30 min incubation at room temperature, luminescence was quantified on a ViewLux plate reader (Perkin Elmer, Waltham, MA).
% is scaled to controls: 0 for no effect and ±100 for the full control effect.

| Compound | activity, negative = cytotoxicity |
| --- | --- |
| CC(CC=O)CCCC(C)(C)O (stereo not given) | 9.49% (inactive) |
| CC(=O)Nc1ccc(S(=O)(=O)Nc2ccc([N+](=O)[O-])cc2)cc1 | -0.144% [at 42.5 µM] (inactive) |
| CC1=CCC(C(C)C)=CC1 | 2.36% (inactive) |
| CCc1ccc(C=O)cc1 | -21.3% (inactive) |
| OCCC(F)(F)C(F)(F)C(F)(F)C(F)(F)C(F)(F)C(F)(F)C(F)(F)C(F)(F)F | 0.145% (inactive) |
| FC(F)(F)c1ccccc1-n1ccnc1 | -0.692% [at 42.5 µM] (inactive) |
| N[C@@H](CCC(=O)Nc1ccc([N+](=O)[O-])cc1)C(=O)O | 1.91% (inactive) |
| Cc1ccc2c(c1)OCC(=O)CO2 | 0.736% (inactive) |
| CO[C@@H]1[C@@H](OC(N)=O)[C@@H](O)[C@H](Oc2ccc3c(O)c(NC(=O)c4ccc(O)c(CC=C(C)C)c4)c(=O)oc3c2C)OC1(C)C | 0.0415% [at 42.5 µM] (inactive) |
| CC/C=C\CC1=C(C)CCC1=O | -4.68% (inactive) |
| Cc1cc(Cl)c(C)cc1Cl | 6.18% (inactive) |
| COc1cc(NS(=O)(=O)c2ccc(N)cc2)nc(OC)n1 | -0.696% [at 42.5 µM] (inactive) |
| NNc1nnc(NN)c2ccccc12 | -0.568% [at 42.5 µM] (inactive) |
| Cc1cc(NC(=O)C2=C(O)c3ccccc3S(=O)(=O)N2C)no1 | -1.14% [at 42.5 µM] (inactive) |
| C[C@@H](Oc1ccc(CNC(=O)c2cccnc2Oc2ccc3c(c2)OCO3)c(F)c1)C(=O)O | -0.432% (inactive) |
| COc1ccc(Br)c(C)c1 | 0.735% (inactive) |
| CCOCCOCCOCC | 10% (inactive) |
| CCn1ccc(NS(=O)(=O)c2ccc(N)cc2)nc1=O | 3.11% [at 42.5 µM] (inactive) |
| O=C1c2ccccc2C(=O)N1CCl | -11.2% (inactive) |
| CCCCCCN | -4.61% (inactive) |

| Compound | activity, negative = cytotoxicity |
| --- | --- |
| COC(=O)CCc1ccc(OCC(O)CNC(C)C)cc1 (stereo not given) | -0.983% [at 42.5 µM] (inactive) |
| O=C(NCCc1c[nH]c2ccccc12)c1cccnc1 | 0.954% [at 42.5 µM] (inactive) |
| NCCS | 0.0815% [at 42.5 µM] (inactive) |
| CCO[Si](CCCS)(OCC)OCC | -6.64% (inactive) |
| O=S(=O)(O)CCN1CCN(CCO)CC1 | -2.04% (inactive) |
| CCCCNc1ccc(C(=O)OCCN(C)C)cc1 | 0.516% [at 42.5 µM] (inactive) |
| O=C1CCCC(=O)O1 | 7.23% (inactive) |
| CC(C)(C)NC(N)=O | -1.96% (inactive) |
| COc1ccc(C2CNC(=O)C2)cc1OC1CCCC1 (stereo not given) | 2.37% [at 42.5 µM] (inactive) |
| COc1ccc2nc(SCc3ncc(C)c(OC)c3C)[nH]c2c1 | 5% [at 42.5 µM] (inactive) |
| CCCCCCCC/C=C\CCCCCCCC(=O)OCCCC | -6.58% [at 19 µM] (inactive) |
| C#CC(C)N(C)C(=O)Nc1ccc(Cl)cc1 (stereo not given) | 0.651% (inactive) |
| Oc1ccccc1-c1nnco1 | -0.663% [at 42.5 µM] (inactive) |
| COCCc1ccc(OCC2CO2)cc1 (stereo not given) | 0.123% [at 42.5 µM] (inactive) |
| Cc1ccccc1OCC(O)CO (stereo not given) | -3.86% [at 42.5 µM] (inactive) |
| CCCN1C[C@H](CSC)C[C@@H]2c3cccc4[nH]cc(c34)C[C@H]21 | 0.0553% [at 42.5 µM] (inactive) |
| CC(C)C(=O)OCCc1ccccc1 | 1.51% (inactive) |
| Cc1ccc(S(=O)(=O)O)c(C)c1 | 10.9% (inactive) |
| CCCCC(CC)COCCO (stereo not given) | -4.82% (inactive) |
| CC1COc2ccccc2N1 (stereo not given) | 2.93% (inactive) |
